Test results: PubChem BioAssay AID652104 (National Center for Advancing Translational Sciences (NCATS), 2013)
The campaign covered roughly 410,000 compounds. About 7,200 (1.8%) were called active. Roughly 7% stayed inconclusive and do not appear here. The sample as a whole holds a higher share of actives than the screen did. A number with no mark means an inactive call. The call rests on the fitted dose curve; in most records, active means well fitted activation curve with a large enough effect; inconclusive means small, poorly fitted or top-dose-only effect, or another doubt; inactive means no such curve, though single readings can be large or run the other way.

Assay: qHTS of TDP-43 Inhibitors; further: nearly all actives have a fitted effect of over 50% in size; on growth rescue (activation): % of control where 0% means no effect
Conditions: TDP-43 expressing yeast growth rescue, BacTiter-Glo, 24 h; series mostly up to 46.1 µM; growth rescue (activation): at the top concentration
Description: The goal of this project is to identify new chemical probes capable of reversing the toxicity associated with TDP-43 which is associated with frontotemporal lobar degeneration and amyotrophic lateral sclerosis. These compounds will provide a complementary approach to deciphering the tangled mechanisms of toxicity and protection that we have uncovered through genome-wide genetic screens and are beginning to uncover in a large-scale proteomics analysis with mass spectroscopy.
To this end, a miniaturized assay was developed to be screened against the Molecular Libraries Small Molecule Repository (MLSMR) to discover TDP-43 inhibitors. Please note that in the set-up this yeast-based assay compounds that inhibit as TDP-43, have a read-out as activators.
NIH Chemical Genomics Center [NCGC]
NIH Molecular Libraries Probe Centers Network [MLPCN]
Assay Submitter (PI): Susan Lindquist, Whitehead Institute/MIT
Dispense 2.5 microL yeast galactose medium per 1536-well plate, pin compound, dispense 2.5 microL TDP-43 expressing yeast in galactose medium at OD600=0.02 (pregrown in raffinose medium to mid-log phase) per well, incubate for 24 hr at 30 deg C, and cell growth will be measured using 5 microL of Bactiter/Glo reagent to entire plate and read using Luminescence Protocol in ViewLux.
Potency means the concentration at half of the fitted maximal effect.

Structure (SMILES) | Potency | growth rescue (activation)
Cc1coc(C)c1C(=O)CC1(O)C(=O)N(C)c2ccc(Cl)cc21 (stereo not drawn) | – | -11.5%
CCc1ccc(S(=O)(=O)n2ccnc2)cc1 | – | 16.1%
CCOc1ccccc1NC(=O)CN1CCN(S(=O)(=O)c2ccc(Br)cc2)CC1 | – | 0% [at 9.22 µM]
CCN(CCCNC(=O)Cn1ncc2c([nH]c3ccccc32)c1=O)c1cccc(C)c1 | – | 13.5%
COc1cc2c(cc1OC)C(c1cccc([N+](=O)[O-])c1)=NCC2 | – | -0.116%
CC(C)c1ccc(NC(=O)C2CCN(c3nc(-c4ccc(C(C)C)cc4)no3)CC2)cc1 | – | 15.4%
CCCCNc1c(-c2ccc(OC)c(Sc3ccc(OC)cc3)c2)nc2ccc(Cl)cn12 | 17.8 µM (active) | –
CC(C)NC(=O)c1ccc(Sc2ccccc2)c([N+](=O)[O-])c1 | – | -0.383%
CNc1ccc(-c2nc(-c3ccccc3C)no2)cc1[N+](=O)[O-] | – | 2.62%
COC(=O)c1c(-c2ccc(C)cc2)csc1N | 12.6 µM (active) | –
Cc1ccccc1S(=O)(=O)NC(=O)C1(C)CCN1C(=O)C1(c2ccccc2)CCCC1 (stereo not drawn) | 35.5 µM (active) | –
CCc1ccc(CN(Cc2ccco2)C(=O)COc2ccc(Cl)c(C)c2)cc1 | – | 6.26%
O=[N+]([O-])c1cc(-c2nc(-c3ccccc3)no2)ccc1NCc1ccco1 | – | 6.16%
Cc1cccc(NC(=O)CSc2nnc(CNC(=O)c3cccc(C)c3)n2-c2ccccc2)c1 | – | -2.58%
Cc1ccc(C(=O)CC2(O)C(=O)N(CCc3ccccc3)c3ccc(Br)cc32)cc1 (stereo not drawn) | 35.5 µM (active) | –
CCOc1ccc(NC(=O)CSc2c3c(nc4ccccc24)CCCC3)cc1 | – | 16.7%
CC(=O)Nc1cccc(-c2cc(NC(C)=O)c3ncc(-c4ccccc4)n3c2)c1 | – | 29.7%
Cc1nc2nc(NCc3cccc(Br)c3)[nH]n2c(=O)c1Cc1ccccc1 | – | 12.5%
CCOc1ccc(OCC)c(NC(=O)c2cc(C)nc3c2c(C)nn3-c2cccc(Cl)c2C)c1 | – | 19.8% [at 9.22 µM]
O=C(Nc1ccc(-c2nc3cc(NC(=O)c4ccccc4Cl)ccc3o2)cc1)c1ccccc1Cl | – | -11%
COc1ccc(CCNS(=O)(=O)c2cccc([N+](=O)[O-])c2)cc1 | – | -3.92% [at 1.82 µM]

Structure (SMILES) | Potency | growth rescue (activation)
COc1cccc(N2CCN(S(=O)(=O)c3cc(Br)cc4c3N(C(=O)C3CC3)CC4)CC2)c1 | – | 21.5%
O=C(Nc1cccc(F)c1)[C@@H]1CCCN1 | – | 4.62%
COc1ccc(CNC(=O)c2cc3c(=O)[nH]c4ccccc4c3s2)cc1 | – | 9.68%
Cc1cccc(NC(=O)c2ccc(F)c(S(=O)(=O)N(C)C3CCCCC3)c2)c1 | – | 20.7%
Cc1nc2cc(C(F)(F)F)ccc2n1CCNc1nc(-c2cc(Cl)c(N)c(Cl)c2)cs1 | 22.4 µM (active) | –
NS(=O)(=O)c1ccc(NC(=O)COc2ccc(S(=O)(=O)NC3CCCCC3)cc2)cc1 | – | 7.49%
C=CCN1C(=O)C(O)(CC(=O)c2ccc(Cl)cc2)c2ccccc21 (stereo not drawn) | – | 1.69%
Fc1ccc(-c2nc(Nc3cccc(Cl)c3)nc3c2COc2ccccc2-3)cc1 | – | 2.51%
N/C(=N\OC(=O)CCC1CCCCC1)c1ccccn1 | 8.91 µM (active) | –
Brc1ccc2c(c1)NC(c1cccnc1)=NC(c1ccccc1)=N2 | 35.5 µM (active) | –
CC(=O)N1CCc2cc(S(=O)(=O)NC(Cc3ccccc3)C(=O)NCc3ccc(C)cc3)ccc21 (stereo not drawn) | – | 12.9%
Cc1nc2ccc(S(=O)(=O)NC(C(=O)NCc3ccccc3Cl)C(C)C)cc2s1 (stereo not drawn) | – | 23.9%
COc1ccccc1NC(=O)c1oc2ccccc2c1NC(=O)COc1ccccc1OC | – | 13.7%
CCN(CCCNC(=O)c1c(C)oc2ncn(CC(C)C)c(=O)c12)Cc1ccccc1 | – | 13.1%
CCC(=O)Nc1ccc(C)cc1-c1nc2ccccc2n(Cc2ccccc2)c1=O | – | 10.8%
CC(C)(C)OC(=O)N1CCC(c2c(C(=O)N3CCc4ccccc4C3)cnn2-c2ccc(F)cc2)CC1 | – | 3.82%
OC(c1ccccc1)c1nc(-c2cnc3ccccc3c2)cs1 (stereo not drawn) | – | 0%
CCC(=O)c1ccc(N2CCN(C(=O)c3cc([N+](=O)[O-])ccc3F)CC2)c(F)c1 | 12.6 µM (active) | –
O=C(COc1ccc(Cl)cc1)N(Cc1ccco1)Cc1ccco1 | – | 14.7%
CC(C)CC(=O)NCC(c1ccc2c(c1)OCO2)N1CCN(c2ccc(F)cc2)CC1 (stereo not drawn) | – | -8.52%
COc1ccc(C2=CC(c3ccccc3Cl)n3nc(-c4ccc(Cl)cc4)nc3N2)cc1 (stereo not drawn) | – | 9.18%

Structure (SMILES) | Potency | growth rescue (activation)
COc1ccc([C@H]2CC(=O)C=C(/C=C/c3ccccc3)C2)cc1 | – | 22.2%
CC(CNC(=O)c1nnc(Cc2cccc(F)c2)o1)c1ccccc1 (stereo not drawn) | 15.8 µM (active) | –
COc1ccc(Cn2c(C(=O)O)c(CNCc3cccc(OC)c3)c3ccc(C)cc32)cc1 | – | 5.91%
O=C(CNC(=O)Cc1ccccc1)NCC(=O)OCC(=O)c1ccccc1Cl | – | -11.4%
Cc1ccc(Cl)cc1NC(=O)CCC(=O)N1CC(C)Sc2ccccc21 (stereo not drawn) | 25.1 µM (active) | –
O=C(COc1ccc(F)cc1Br)NCC1COc2ccccc2O1 (stereo not drawn) | 22.4 µM (active) | –
COc1cccc(CNC(=O)C2CCN(S(=O)(=O)c3ccc4c(ccn4C)c3)CC2)c1 | – | 25.2%
Cc1cccc(CNC(=O)c2sc(=O)n(Cc3ccccc3C)c2C)c1 | – | 2.11%
COc1ccc(C2CC(c3cccs3)=Nc3ccccc3S2)cc1OC (stereo not drawn) | – | 16.7%
CNC(=O)c1nnc(Cc2ccc(Cl)cc2)o1 | – | 25.3%
O=C(CC(NCc1cccnc1)C(=O)O)Nc1ccc(O)cc1 (stereo not drawn) | – | 0.784%
COc1ccc2c(Sc3ccc(C)cc3)c(C(=O)NC(C)c3ccccc3)[nH]c2c1 (stereo not drawn) | – | 4.22%
C[C@@H]1NS(=O)(=O)c2cc(Cl)ccc2O[C@@H]1c1ccccc1 | 17.8 µM (active) | –
O=C(NCc1nnnn1-c1ccc(Cl)cc1)c1ccc2c(c1)OCO2 | – | 20.1%
CCC(=O)N1CCc2cc(CNC(=O)Nc3ccccc3Cl)ccc21 | – | 22.9%
COc1ccc(CNC(=O)c2ccc3oc(C(C)C)nc3c2)cc1 | – | 0%
CC(C)(C)OC(=O)N1CCN(C(=O)c2[nH]c(C(F)(F)F)nc2-c2ccccc2)CC1 | – | -9.17%
CC(C)(C)NC(=O)NC(=O)COC(=O)CCC1CCCCC1 | – | 22.3%
O=C(CNC(=O)OCc1ccccc1)NC1CCCCNC1=O (stereo not drawn) | – | -16.7%
Cc1ccc(CCN2CC(C(=O)NCCc3ccccc3)CC2=O)cc1 (stereo not drawn) | – | 4.24%
O=C(Cn1c(=O)n(-c2ccc(F)cc2)c(=O)c2sccc21)Nc1cccc(C(F)(F)F)c1 | – | 7.37%
